Source: PubChem BioAssay
Compounds with a hit are over-represented: about 2.6% of the library has one in this group of screens.
AmpC det inh: AmpC beta-lactamase inhibition, detergent assay | P00811 | purified AmpC, nitrocefin hydrolysis with detergent | Potency, µM (top dose mostly 28.7 µM), for inactives: at the highest dose activity change, negative = inhibition | hit rate 0.09% among 71,000; active = well fitted curve in the direction sought with a large enough effect; inconclusive = small, poorly fitted or top-dose-only effect; also: % is scaled to controls: 0 for no effect and ±100 for the full control effect
Target sequence (P00811 whole entry, looked up): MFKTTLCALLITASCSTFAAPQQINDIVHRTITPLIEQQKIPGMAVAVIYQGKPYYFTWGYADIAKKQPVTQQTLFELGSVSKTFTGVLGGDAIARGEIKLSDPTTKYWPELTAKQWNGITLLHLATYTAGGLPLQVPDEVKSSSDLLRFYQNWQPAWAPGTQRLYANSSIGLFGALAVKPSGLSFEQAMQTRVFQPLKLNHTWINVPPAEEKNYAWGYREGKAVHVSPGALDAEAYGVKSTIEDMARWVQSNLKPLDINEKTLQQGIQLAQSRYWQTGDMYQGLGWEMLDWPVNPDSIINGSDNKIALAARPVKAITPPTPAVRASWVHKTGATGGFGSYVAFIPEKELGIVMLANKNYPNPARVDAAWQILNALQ
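E. coli AmpC (5.3 nM) in 20 mM phosphate pH 7.0 with 0.01% Triton X-100, preincubated 15 min RT with compound; nitrocefin (2 uL of 800 uM stock) hydrolysis followed by 480 nm absorbance every 20 s over 4 min.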
Anthrax LT inh: inhibitors of anthrax lethal toxin internalization. Cells, anthrax lethal toxin internalization, FRET ratio (460/530). Potency, µM (doses to about 40 µM), inactives show top-dose activity change, negative = inhibition, actives largely listed as inhibitors. hit rate 0.67% among 70,000. AID 912; also: % is scaled to controls: 0 for no effect and ±100 for the full control effect; nearly all actives have a fitted effect of over 50% in size
AmpC inh no det: blocks E. coli AmpC beta-lactamase in absence of detergent | P00811 | AmpC nitrocefin hydrolysis, absorbance 480 nm, no detergent | Potency, µM (doses to about 28.7 µM), inactives show at the highest dose activity change, negative = inhibition | hit rate 1.8% among 71,000; also: % of control where 0% means no effect
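Enzyme, pH 7.0 phosphate. Compound titrations were pre-incubated with AmpC for 15 min at room temperature before nitrocefin (stock 800 uM) addition; product formation was recorded at 480 nm every 20 s for 4 min.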
Prx2 Sm inh: inhibitors of Schistosoma mansoni peroxiredoxin 2; S. mansoni Prx2 activity coupled to TGR/GSH (TGR is thioredoxin glutathione reductase), NADPH fluorescence loss, qHTS; hit rate 0.07% among 65,000; Potency, µM
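Purified S. mansoni TGR and Prx2 in pH 7.4 phosphate buffer with EDTA and Tween-20 were preincubated with compounds for 15 min. Further NADPH/GSH was added, then a 2.5 mM H2O2 aliquot initiated turnover, followed kinetically by NADPH fluorescence.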
* = called active by the depositor; ! = not confirmed by another sample; [ ] = another dose, or the depositor's remark. Unless noted, calls follow the shape of the full dose curve. Potency is read from the fitted curve at half-maximal effect.

Results for Cc1nc2ccccc2c2oc(C(=O)NCC3COc4ccccc4O3)cc12 (configuration not stated) ?
AmpC det inh: 8%; Anthrax LT inh: 5µM*; AmpC inh no det: 117%; Prx2 Sm inh: >57

Results for CC(=O)Oc1ccc(C(c2ccc(OC(C)=O)cc2)c2ccccn2)cc1 ?
AmpC det inh: 12%; Anthrax LT inh: 0.16µM*; AmpC inh no det: 57%; Prx2 Sm inh: >57

Results for COC(=O)NC(c1cccc(C)c1)[C@]1(C(C)=O)CCOC1=O (some centres not stated) ?
Anthrax LT inh: -28%[8 µM]

How did CCCOc1nc(N)c(C#N)c(-c2ccccc2F)c1C#N do in these assays?
AmpC det inh: -3%; Anthrax LT inh: 7.9µM*; AmpC inh no det: 0%; Prx2 Sm inh: >57

What do the screens show for `CCOC(=O)c1cnc2c(C#N)c(C)nn2c1C`?
AmpC det inh: -5%; Anthrax LT inh: -5%; AmpC inh no det: -7%; Prx2 Sm inh: >57

How did CCC(Oc1ccc2ccccc2c1)C(=O)O (configuration not stated) do in these assays?
AmpC det inh: -1%; Anthrax LT inh: -12%; AmpC inh no det: 3%; Prx2 Sm inh: >57

What do the screens show for `O=C(CCc1ccccc1)N1CCN(CCO)CC1`?
AmpC det inh: 11%; Anthrax LT inh: -8%; AmpC inh no det: 4µM*[single pt active]; Prx2 Sm inh: >57

What do the screens show for `NC(=O)c1ccsc1NC(=O)c1nc(-c2ccccc2)n(-c2ccccc2)n1`?
AmpC det inh: -1%; Anthrax LT inh: 10µM*; AmpC inh no det: -24%; Prx2 Sm inh: inconclusive

What do the screens show for `CCOC(=O)c1c(NC(=O)c2cccs2)sc2c1CCCC2`?
AmpC det inh: 11%; Anthrax LT inh: -21%; AmpC inh no det: -4%

Results for CC(=O)OCC1=C(C(=O)[O-])N2C(=O)[C@@H](NC(=O)CCC[C@@H](N)C(=O)[O-])[C@@H]2SC1.[Zn+2] ?
AmpC det inh: -1%; Anthrax LT inh: 1%; AmpC inh no det: 1%; Prx2 Sm inh: >57

What do the screens show for `COc1ccc(NC(=O)Cn2nc(C(F)(F)F)c3c2CCCC3)c(OC)c1`?
AmpC det inh: -7%; Anthrax LT inh: 13µM*; AmpC inh no det: 52%; Prx2 Sm inh: >57

How did COC(=O)[C@H]1C(=O)[C@H](C(=O)OC)[C@@H]2CC[C@H]1N2C do in these assays?
AmpC det inh: -4%[5.75 µM]; Anthrax LT inh: -1%[8 µM]; AmpC inh no det: 0%[5.75 µM]; Prx2 Sm inh: >11

How did CCCCCC[C@H]1C(=O)O[C@@H](C)[C@H](NC(=O)c2cccc(NC=O)c2O)C(=O)O[C@@H](C)[C@@H]1OC(=O)CC(C)C do in these assays?
AmpC det inh: -3%; Anthrax LT inh: inconclusive; AmpC inh no det: 4%; Prx2 Sm inh: >57

Results for CCOC(=O)N1CCC(NC(=O)CCc2c(C)nc3c(c(C)nn3-c3ccccc3)c2C)CC1 ?
AmpC det inh: 12%; Anthrax LT inh: -10%; AmpC inh no det: 4µM*[single pt active]; Prx2 Sm inh: >57

What do the screens show for `CNCCCC12CCC(c3ccccc31)c1ccccc12`?
AmpC det inh: -1%; Anthrax LT inh: 5µM*!; AmpC inh no det: 50%; Prx2 Sm inh: >57

What do the screens show for `O=C(NCc1ccccc1)c1noc2c1CCCC2`?
AmpC det inh: -3%; Anthrax LT inh: 2%; AmpC inh no det: 3%; Prx2 Sm inh: >57

What do the screens show for `N[C@H](Cc1ccc(O)c(I)c1)C(=O)O`?
AmpC det inh: -2%; Anthrax LT inh: 2%; AmpC inh no det: 8%; Prx2 Sm inh: >57

What do the screens show for `Cc1cc(C(=O)N2CCN(c3ncccn3)CC2)sc1-c1ccccc1`?
AmpC det inh: -4%; Anthrax LT inh: -9%; AmpC inh no det: 56%; Prx2 Sm inh: >57

Results for Oc1c(Cl)ccc(Cl)c1Cl ?
AmpC det inh: 7%; Anthrax LT inh: 0%; AmpC inh no det: -6%

Results for CC(C)NC(=O)N1CCC2(CC1)CCN(S(C)(=O)=O)CC2 ?
AmpC det inh: -1%; Anthrax LT inh: inconclusive; AmpC inh no det: 129%

How did Cn1cnnc1SCC(=O)Nc1sc2c(c1C(N)=O)CCC2 do in these assays?
AmpC det inh: -8%; Anthrax LT inh: inconclusive; AmpC inh no det: 10µM*; Prx2 Sm inh: >57

What do the screens show for `Cc1ccc(-c2nc(CS(=O)CC(=O)NCCCN3CC(C)CC(C)C3)c(C)o2)cc1` (configuration not stated)?
AmpC det inh: 14%; Anthrax LT inh: -7%; AmpC inh no det: 4µM*[single pt active]; Prx2 Sm inh: >57

What do the screens show for `CN(C)[C@@H]1C(=O)C(C(N)=O)=C(O)[C@]2(O)C(=O)C3=C(O)c4c(O)cccc4[C@](C)(O)[C@H]3C[C@@H]12`?
AmpC det inh: -10%[5.75 µM]; Anthrax LT inh: -12%[8 µM]; AmpC inh no det: -10%[5.75 µM]; Prx2 Sm inh: >57
